These results are taken from the supplement of paper PMC12067926.

Values without a mark were called inactive.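 Rule for the calls: active = growth AUC significantly below the DMSO wells by Dunnett test; inactive = the rest.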

Compound in the assay: COc1c(Cl)ccc(Cl)c1C(=O)O
Briefly: relative growth (AUC of 72 h growth curve relative to DMSO control, dAUC) (ratio); higher = more growth (less inhibition), active = hit call of the paper. Conditions: 20 µM. Here is the method:
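Environmental bacterial isolates (Iceland stream sediment and Silwood Park soil) and whole stream-sediment communities were grown in LB from a 1:100 dilution with each pesticide at 20 µM (1% DMSO). A600 was read hourly for 72 h and the area under a spline-fitted growth curve (AUC) was computed. dAUC is the mean AUC of 3 biological replicates divided by the mean AUC of the DMSO controls. Significance was tested by Dunnett's test against the DMSO control.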
As for Community 4, the relative growth was 1.09. Then “Paenibacillus 1 (Paenibacillus castaneae)”, with 1.01.

Pseudomonas 1 (Pseudomonas baetica): the relative growth was 0.637.

In the case of Arthrobacter 1 (Arthrobacter humicola), the relative growth is 0.981. In the case of Community 8 it was 0.99. Then Aeromonas 2 (Aeromonas sobria), with 1.01; and Pseudomonas 4 (Pseudomonas peli), with 1.01; and Argrobacterium 1 (Agrobacterium sp.), with 1.01. Then Oryzobacter 1 (Oryzobacter terrae), with 0.925; and Community 7, with 0.945.

For Serratia 1 (Serratia sp. 2015-2462-01), the relative growth was 1.02. As for “Pseudomonas 2 (Pseudomonas vancouverensis)”, the relative growth was 0.985. In the case of Community 10 it was 1.03; in that of Rhizobium 1 (Rhizobium herbae), 0.947; in that of Arthrobacter 2 (Arthrobacter humicola), 1.1. In the case of Bacillus 1 (Bacillus foraminis) it was 1.07; in that of Pseudomonas 6 (Pseudomonas sp.), 1.1. Then “Microbacterium 1 (Microbacterium arborescens)”, with 1.02; and “Prolinoborus 1 (Prolinoborus fasciculus)”, with 0.986. Consider Sphingomonas 2 (Sphingomonas sp.), for which the relative growth was 1.01. In the case of Community 6 it was 1.03; in that of “Flavobacterium 1 (Flavobacterium glaciei)”, 1.

As to Pseudomonas 5 (Pseudomonas baetica), the relative growth is 1.02. For the target “Carnobacterium 1 (Carnobacterium gallinarum)”, the relative growth was 1.19.

As to Aeromonas 3 (Aeromonas popoffii), the relative growth is 1.02. As for “Flavobacterium 2 (Flavobacterium succinicans)”, the relative growth was 1.01. For the target Arthrobacter 3 (Arthrobacter sp.), the relative growth was 1.07. Consider Neobacillus 1 (Neobacillus soli), for which the relative growth was 1.06. In the case of Community 9 it was 1.09; in that of Aeromonas 1 (Aeromonas sp. AE235), 1.02. Regarding Hymenobacter 1 (Hymenobacter glaciei), the relative growth is 1.

In the case of Pseudomonas 3 (Pseudomonas mandelii), the relative growth is 0.984.
